Results from PubChem BioAssay.
The source made the active and inactive calls.

Columns and labels:
[1] = compound effects on lung adenocarcinoma cell viability – A549, calcein-AM fluorescence, 48 h, basal, profiling panel (AID 1162); conditions: higher = more signal
[2] = compound effects on differentiated 3T3-L1 adipocyte viability – cell-based, 3T3-L1 adipocytes, calcein-AM fluorescence, 48 h, basal, profiling panel (AID 1163); conditions: 3T3-L1 adipocytes viability, higher = more signal
[3] = compound effects on hepatocellular carcinoma cell viability – HepG2, calcein-AM fluorescence, 48 h, basal, profiling panel (AID 1164); conditions: higher = more signal
[4] = compound effects on multiple myeloma cell viability – MM1S, calcein-AM fluorescence, 48 h, basal, profiling panel (AID 1165); conditions: higher = more signal
[5] = calcein-AM signal in unstimulated myeloma cells – cell-based, calcein-AM fluorescence, 48 h, PK04 Diversity Set, profiling panel (AID 1166); conditions: RPMI8226 myeloma viability, higher = more signal;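 note: cells grown under basal conditions without added stimulus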
[6] = JC-1 mitochondrial signal, unstimulated HepG2 cells – cell-based, JC-1 fluorescence, 24 h, 100 nL compound, profiling panel (AID 1167); conditions: HepG2 mitochondrial potential, higher = more signal
[7] = JC-1 mitochondrial signal, unstimulated adipocytes – cell-based, JC-1 fluorescence, 3T3-L1 adipocytes, 24 h, 100 nL compound, profiling panel (AID 1168); conditions: JC-1 mitochondrial fluorescence, higher = more signal, called active from +8 up or from −8 down
[8] = JC-1 mitochondrial signal, unstimulated myeloma cells – cell-based, JC-1 fluorescence, RPMI8226, 24 h, 100 nL compound, profiling panel (AID 1169); conditions: JC-1 mitochondrial potential fluorescence, higher = more signal
[9] = JC-1 mitochondrial signal, unstimulated MM1S myeloma – cell-based, JC-1 fluorescence, 24 h, 100 nL compound, profiling panel (AID 1170); conditions: MM1S mitochondrial potential, higher = more signal
[10] = resazurin metabolic signal in A549 cells – cell-based, resazurin fluorescence, 24 h, PK04 Diversity Set, profiling panel (AID 1171); conditions: A549 viability, higher = more signal, called active from +8 up or from −8 down
Note: test concentration not given here.

CC1CC/C=C\[C@H]2OC34C=CCN(Cc5ccccc5)C(=O)[C@H]3N(C(CO)C(C)C)C(=O)[C@@H]4C2C(=O)O1 (stereo not given in full)
z-score [1]: 0.743 | z-score [2]: 0.493 | z-score [3]: 0.539 | z-score [4]: 0.947 | z-score [5]: 0.847 | z-score [6]: -0.213 | z-score [7]: 0.000812 (inactive) | z-score [8]: -0.795 | z-score [9]: -0.0133 | z-score [10]: 0.0401 (inactive)

C=CCNC(=O)[C@@H]1[C@H]2C(=O)O[C@H](c3ccccc3)[C@H](c3ccccc3)N2[C@H](c2ccccc2OCCO)[C@@]12C(=O)Nc1ccc(C#CCC(C(=O)OC)C(=O)OC)cc12
z-score [1]: -0.423 | z-score [2]: -0.695 | z-score [3]: -0.852 | z-score [4]: -3.28 | z-score [5]: -4.17 | z-score [6]: -1.4 | z-score [7]: 2.37 (inactive) | z-score [8]: -0.941 | z-score [9]: -1.96 | z-score [10]: -1.3 (inactive)

CC1CC/C=C\[C@H]2OC34C=CCN(C(C)(C)C)C(=O)[C@H]3N(CCCCCO)C(=O)[C@@H]4C2C(=O)O1 (stereo not given in full)
z-score [1]: 0.0683 | z-score [2]: 0.525 | z-score [3]: 0.0474 | z-score [4]: 0.719 | z-score [5]: -0.561 | z-score [6]: -0.589 | z-score [7]: -0.226 (inactive) | z-score [8]: 0.592 | z-score [9]: -0.203 | z-score [10]: -0.146 (inactive)

COc1ccc([C@H]2OC[C@@H]3C[C@H](Cc4ccccc4)C(=O)N32)cc1
z-score [1]: -0.799 | z-score [2]: -0.835 | z-score [3]: -0.459 | z-score [4]: 0.191 | z-score [5]: -0.598 | z-score [6]: -0.703 | z-score [7]: 0.0558 (inactive) | z-score [8]: 0.00274 | z-score [9]: -0.393 | z-score [10]: -0.116 (inactive)

COc1ccc([Si](C)(C)[C@@H]2[C@@H](CCO)O[C@]3(C(=O)N(Cc4cccc(NC(=O)[C@H](C)O)c4)c4ccccc43)[C@H]2C)cc1
z-score [1]: -3.78 | z-score [2]: -0.578 | z-score [3]: -4.53 | z-score [4]: -2.88 | z-score [5]: -4.36 | z-score [6]: -1.37 | z-score [7]: 1.5 (inactive) | z-score [8]: -1.06 | z-score [9]: -2.24 | z-score [10]: -5.11 (inactive)

Cc1ccc(S[C@]2(C(=O)NCC(F)(F)F)CC(=O)N(Cc3cc(C(F)(F)F)cc(C(F)(F)F)c3)[C@@H]2c2ccc(CO)cc2I)cc1
z-score [1]: -0.369 | z-score [2]: -0.37 | z-score [3]: -0.548 | z-score [4]: -2.27 | z-score [5]: -2.64 | z-score [6]: -0.812 | z-score [7]: -0.792 (inactive) | z-score [8]: -0.366 | z-score [9]: -0.852 | z-score [10]: 1.19 (inactive)

CC[C@@H]1C=C(C(=O)O)[C@H](c2ccccc2)N1S(=O)(=O)c1ccc(C)cc1
z-score [1]: -0.71 | z-score [2]: -1.48 | z-score [3]: -1.22 | z-score [4]: -0.0502 | z-score [5]: -0.674 | z-score [6]: -0.93 | z-score [7]: -0.703 (inactive) | z-score [8]: 0.77 | z-score [9]: -0.76 | z-score [10]: -0.687 (inactive)

COc1cc2c(cc1O)C(C1CC1)N(C)CC2 (stereo not given)
z-score [1]: 0.368 | z-score [2]: 0.381 | z-score [3]: 0.575 | z-score [4]: 0.533 | z-score [5]: -0.393 | z-score [6]: 0.283 | z-score [7]: 0.883 (inactive) | z-score [8]: 0.0965 | z-score [9]: 1.87 | z-score [10]: -0.348 (inactive)

NC(=O)[C@H]1[C@@H]2C(=O)O[C@@H](c3ccccc3)[C@@H](c3ccccc3)N2[C@@H](c2ccc(OCCO)cc2)[C@]12C(=O)Nc1ccc(C#CCCO)cc12
z-score [1]: 0.0067 | z-score [2]: 0.272 | z-score [3]: 0.456 | z-score [4]: 0.227 | z-score [5]: 0.167 | z-score [6]: -0.202 | z-score [7]: -0.383 (inactive) | z-score [8]: -0.398 | z-score [9]: -1.18 | z-score [10]: -0.0196 (inactive)

CC(C)c1ccc(NN2C(C(O)c3ccc(F)cc3)C=CC3C(=O)N(c4ccccc4)C(=O)C32)cc1 (stereo not given)
z-score [1]: 0.394 | z-score [2]: -1.37 | z-score [3]: 0.747 | z-score [4]: -1.12 | z-score [5]: -1.46 | z-score [6]: -1.18 | z-score [7]: -0.382 (inactive) | z-score [8]: 0.282 | z-score [9]: -0.958 | z-score [10]: -0.12 (inactive)

[N-]=[N+]=Nc1ccccc1C[C@]1(C(=O)NCC(O)CO)COC(c2ccc(OCCCO)cc2)=N1 (stereo not given in full)
z-score [1]: 0.67 | z-score [2]: 1.11 | z-score [3]: 0.409 | z-score [4]: 0.195 | z-score [5]: -0.0237 | z-score [6]: 0.244 | z-score [7]: -0.257 (inactive) | z-score [8]: -0.847 | z-score [9]: 0.639 | z-score [10]: 0.837 (inactive)

COc1ccc([Si](C)(C)[C@H]2[C@H](CC(=O)N3Cc4ccccc4C[C@H]3CO)O[C@@]3(C(=O)N(Cc4ccc(N5CCOC5=O)cc4)c4ccccc43)[C@@H]2C)cc1
z-score [1]: -0.135 | z-score [2]: 1.35 | z-score [3]: -0.919 | z-score [4]: -2.92 | z-score [5]: -4.23 | z-score [6]: -0.0556 | z-score [7]: 0.19 (inactive) | z-score [8]: -1.04 | z-score [9]: -1.94 | z-score [10]: -0.0717 (inactive)

Cc1cc(C)c(C(O)C2C=CC3C(=O)N(c4ccccc4)C(=O)C3N2Nc2ccccc2F)c(C)c1 (stereo not given)
z-score [1]: -0.472 | z-score [2]: -0.89 | z-score [3]: -0.631 | z-score [4]: -1.57 | z-score [5]: 0.48 | z-score [6]: -1.84 | z-score [7]: -0.709 (inactive) | z-score [8]: -0.15 | z-score [9]: 1.01 | z-score [10]: 1.61 (inactive)

COc1cc(NN2C(C(O)c3cc(OC)c(OC)c(OC)c3)C=CC3C(=O)N(C)C(=O)C32)cc(OC)c1OC (stereo not given)
z-score [1]: -0.991 | z-score [2]: -0.919 | z-score [3]: -0.122 | z-score [4]: -0.147 | z-score [5]: -0.176 | z-score [6]: -1.09 | z-score [7]: -1.04 (inactive) | z-score [8]: 0.729 | z-score [9]: -0.417 | z-score [10]: -0.4 (inactive)

COCCOC(=O)N1C(=O)[C@@]2(c3cc(C#CCCO)ccc31)[C@H](C(=O)Nc1nc3ccccc3s1)[C@H]1C(=O)O[C@H](c3ccccc3)[C@H](c3ccccc3)N1[C@@H]2c1ccc(O)cc1
z-score [1]: -0.378 | z-score [2]: 0.274 | z-score [3]: 0.123 | z-score [4]: 0.0566 | z-score [5]: -2.06 | z-score [6]: 0.248 | z-score [7]: 0.15 (inactive) | z-score [8]: -0.314 | z-score [9]: -0.471 | z-score [10]: 0.771 (inactive)

C=C(C(=O)CC[C@H](OC(=O)c1ccccc1-c1ccccc1C(=O)O)c1cccc(OCCO)c1)C(C)C
z-score [1]: -0.613 | z-score [2]: 0.422 | z-score [3]: -0.502 | z-score [4]: -3.07 | z-score [5]: -1.52 | z-score [6]: -1.68 | z-score [7]: -0.156 (inactive) | z-score [8]: 0.248 | z-score [9]: 0.618 | z-score [10]: -0.701 (inactive)

COCCCNC(=O)[C@@]1(Sc2ccc(C)cc2)CC(=O)N(C2Cc3ccccc3C2)[C@@H]1c1ccc(CO)cc1
z-score [1]: 0.771 | z-score [2]: 0.544 | z-score [3]: -0.603 | z-score [4]: 0.762 | z-score [5]: -0.204 | z-score [6]: 0.17 | z-score [7]: -0.137 (inactive) | z-score [8]: 0.445 | z-score [9]: -1.59 | z-score [10]: 0.491 (inactive)

O=C(NCc1ccc(F)cc1)[C@H]1C[C@H]2C(=O)NCC(=O)N2[C@H]1c1ccc(O)cc1
z-score [1]: 0.139 | z-score [2]: -0.218 | z-score [3]: -0.457 | z-score [4]: -1.49 | z-score [5]: 0.461 | z-score [6]: 0.679 | z-score [7]: -0.276 (inactive) | z-score [8]: 0.683 | z-score [9]: 0.318 | z-score [10]: 0.54 (inactive)

CCCC=C(CCC)[C@@H](NC(=O)C(C)(C)C)c1ccc(C(=O)OC)cc1
z-score [1]: -1.01 | z-score [2]: -0.886 | z-score [3]: -0.47 | z-score [4]: -0.695 | z-score [5]: -2.08 | z-score [6]: 3.69 | z-score [7]: -0.614 (inactive) | z-score [8]: -0.118 | z-score [9]: -0.459 | z-score [10]: 0.821 (inactive)

COCCOC(=O)N1C(=O)[C@@]2(c3cc(C#CC4=CCCCC4)ccc31)[C@H](c1ccccc1OCCO)N1[C@H](c3ccccc3)[C@H](c3ccccc3)OC(=O)[C@H]1[C@@H]2C(=O)NC[C@H](O)c1ccccc1
z-score [1]: -1.86 | z-score [2]: 1.44 | z-score [3]: -0.529 | z-score [4]: -3.08 | z-score [5]: -3.9 | z-score [6]: 0.315 | z-score [7]: 2.5 (inactive) | z-score [8]: -0.817 | z-score [9]: -1.07 | z-score [10]: -1.59 (inactive)

C=CC[C@@H](OC(=O)Nc1ccc(SC)cc1)c1ccc(O)c(F)c1
z-score [1]: 1.12 | z-score [2]: -0.475 | z-score [3]: -0.889 | z-score [4]: -2.14 | z-score [5]: -1.75 | z-score [6]: -2.43 | z-score [7]: 4.4 (inactive) | z-score [8]: -0.343 | z-score [9]: -1.04 | z-score [10]: -0.68 (inactive)

COC(=O)C1(CC(C)C)C=C2C(=C(c3ccccc3)C(=O)C2C)CN1 (stereo not given)
z-score [1]: -0.837 | z-score [2]: -0.16 | z-score [3]: 0.0661 | z-score [4]: 0.601 | z-score [5]: -0.12 | z-score [6]: 0.0103 | z-score [7]: -1.81 (inactive) | z-score [8]: -0.604 | z-score [9]: -1.1 | z-score [10]: -0.614 (inactive)
